Experimental data published in publication PMC4552634, “A New Set of Chemical Starting Points with Plasmodium falciparum Transmission-Blocking Potential for Antimalarial Drug Discovery” (PLoS ONE, 2015).
About 3,200 (25%) of roughly 13,000 compounds showed an effect of 50% or more. The list shows a part of the results.

What follows are molecules tested on P. falciparum stage V gametocytes. Details: 48 h, 5 µM; inhibitor.
Design: BacTiter-Glo ATP luminescence viability of purified stage V gametocytes in 384-well plates, per cent inhibition versus DMSO

| SMILES | % Inhibition [%] |
| --- | --- |
| C[C@@H](C(=O)N1CCOCC1)N1CC[C@H](NS(=O)(=O)c2ccc3ccnc(N)c3c2)C1=O [TCMDC-136755] | 0.9724 |
| COc1ccccc1C1CC(c2ccc(Br)cc2)=NN1C(=O)c1ccccc1 (stereo not drawn) [TCMDC-125622] | 32.36 |
| CCc1cn2c3c(cc(C(=O)N[C@@H](Cc4ccccc4)[C@H](O)CNC(C)(C)CCCC(C)C)cc13)N(C)S(=O)(=O)C2 [TCMDC-135400] | 80.58 |
| NC(N)=Nc1ccc(CCc2ccc(N=C(N)N)cc2)cc1 [TCMDC-137701] | -9.941 |
| NCC1CCCN1Cc1cccc(-c2ccc(-c3nc4ccccc4[nH]3)s2)c1.O=C(O)C(F)(F)F (stereo not drawn) [TCMDC-132987] | 77.53 |
| COc1cc(Cc2cnc(N)nc2N)ccc1OCc1ccc(F)c(F)c1 [TCMDC-138591] | 9.532 |
| Cc1cc(C2CCN(CCCCNC(=O)c3ccc(-c4ccc(C(F)(F)F)cc4)cc3)CC2)c(C)cc1OCC(N)=O [TCMDC-138800] | 4.975 |
| Cc1[nH]c(C)c(-c2ccc(-c3cccc(C(F)(F)F)c3)nc2)c(=O)c1Br [TCMDC-135911] | 22.21 |
| CC(CNc1nc(NCC(c2ccccc2)c2ccccc2)c2[nH]cnc2n1)c1ccccc1 (stereo not drawn) [TCMDC-131859] | -14.76 |
| C=C1N(C)c2cc([N+](=O)[O-])c(N)cc2C1(C)C [TCMDC-125319] | -63.8 |
| N#CCCN1CCN(Cc2cccc(-c3ccc(-c4nc5ccc(F)cc5[nH]4)cc3)c2)CC1 [TCMDC-133860] | -16.76 |
| CCC(C)CN1CCCN(c2ccc(NC(=O)c3cccs3)cc2)CC1 (stereo not drawn) [TCMDC-134998] | 9.826 |
| O=C(Nc1ccc(N2CCCN(Cc3cccc(F)c3)CC2)cc1)c1cccs1 [TCMDC-135012] | -8.127 |
| CCc1ccc(CN2CCCCC(NC(=O)c3cc(-c4ccccc4F)cs3)C2)cc1 (stereo not drawn) [TCMDC-134461] | -44.42 |
| CCc1cccc2sc(N3CCN(C(=O)c4ccc([N+](=O)[O-])o4)CC3)nc12 [TCMDC-124317] | 88.03 |
| O=C(/C=C/c1ccc(Cl)c(Cl)c1)NCCCCCN1CCC(NC(=O)Nc2ccc(Br)cc2)CC1 [TCMDC-135728] | 5.216 |
| Cc1nc(C)c(CC(=O)Nc2ccc(-c3cccc(-c4nc5ccc(C(F)(F)F)cc5[nH]4)c3)cc2)s1 [TCMDC-136996] | -50.06 |
| Nc1nc(N)c2c(n1)CCC(c1ccccc1)C2 (stereo not drawn) [TCMDC-137806] | -20.76 |
| Cc1nc(N)nc(N)c1CCCOc1cccc(Cl)c1 [TCMDC-138067] | -4.32 |
| Cc1ccc2nc(-c3ccccc3Nc3ccnc4cc(-c5nccs5)ccc34)[nH]c2c1 [TCMDC-138345] | 108.2 |
| CCCc1c(Cl)cc(CNCCCNc2nc3ccncc3[nH]2)cc1Cl [TCMDC-140509] | 47.86 |
| C#CCNCc1ccc(-c2ccc(-c3nc4cc(C(F)(F)F)ccc4[nH]3)s2)cc1.O=C(O)C(F)(F)F [TCMDC-132805] | -48.9 |
| Cc1nc(-c2cccc(NCc3ccccc3)c2)[nH]c1C [TCMDC-133419] | -26.98 |

| SMILES | % Inhibition [%] |
| --- | --- |
| Cc1cc(CNC(=O)[C@H](CC2CCCCC2)Nc2ccc(C#N)c3ccccc23)c(C(F)(F)F)o1 [TCMDC-136628] | -91.12 |
| COc1ccc(Oc2ccc(-c3c(C)[nH]c(C)cc3=O)cc2)cc1 [TCMDC-137401] | 68.99 |
| O=C(/C=C/c1ccc(C(F)(F)F)cc1)N1CCc2cc3nccc(N4CCN5CCC[C@H]5C4)c3cc21 [TCMDC-140045] | 20.84 |
| CCCCCCN=C(N)c1ccc2nc(-c3ccc(O)cc3)[nH]c2c1 [TCMDC-137218] | 15.89 |
| CN1CCc2cc(NS(=O)(=O)c3ccc(-c4ccc(Cl)s4)cc3)c(N3CCCCC3)cc2CC1 [TCMDC-141588] | 76.97 |
| COc1ccc(Br)cc1/C=C/C(=O)Nc1cccc(C2CCN(C)CC2)c1 [TCMDC-133709] | 17.69 |
| COc1cccc(C(=O)Nc2ccc(Nc3nc(C)cc(N(C)C)n3)cc2)c1OC [TCMDC-124719] | 58.09 |
| CN1CCCN(Cc2cccc(-c3ccc(NC(=O)c4cccc(C#N)c4)cc3)c2)CC1 [TCMDC-132673] | 15.02 |
| COc1ccccc1CCNc1nc(C)cc(NCCC(=O)NCCOc2ccccc2)n1 [TCMDC-134799] | 41.79 |
| COc1cc(OC)cc(C(=O)Nc2ccc(Nc3nc(C)cc(N(C)C)n3)cc2)c1 [TCMDC-124726] | 23.32 |
| CC(C)(C)c1ccc(NC(=O)c2ccc(CN3CCCN(Cc4ccc(F)cc4)CC3)cc2)cc1 [TCMDC-136435] | -15.47 |
| CN1CCC(N(Cc2ccc(-c3ccc(C(F)(F)F)cc3)cc2)C(=O)Cn2cc(Cc3cnn(C)c3)c(=O)nc2SCc2cccc(F)c2F)CC1 [TCMDC-141337] | 106.7 |
| O=C(Nc1ccc(C(F)(F)F)cc1)c1ccc(S(=O)(=O)NCC2CCCN(CC3CCCCC3)C2)cc1 (stereo not drawn) [TCMDC-133680] | -21.48 |
| CN(C)c1cc(NC(=O)Nc2ccc(SC(F)(F)F)cc2)c2ccccc2n1 [TCMDC-123994] | 86 |
| Nc1c2ccccc2nc2cc(Cl)ccc12 [TCMDC-141999] | 16.16 |
| O=[N+]([O-])c1ccc(-n2nc(-c3cccnc3)n(Cc3ccco3)c2=S)c(Cl)c1 [TCMDC-135132] | 83.46 |
| CN1CCN(CCCN(Cc2ccc(-c3cccc(CNCc4ccc5c(c4)OCO5)c3)cc2)C(=O)NC2CCCCC2)CC1 [TCMDC-140642] | 56.14 |
| CS(=O)(=O)c1ccc(CNCc2cccc(-c3cccc(-c4nc5ccc(F)cc5[nH]4)c3)c2)cc1 [TCMDC-132907] | -11.65 |
| CN(C)CCCN(C)C(=O)c1cc2cc(-c3ccccc3)ccc2n1S(=O)(=O)c1ccccc1 [TCMDC-139127] | 25.92 |
| CCCCCCOc1ccc(C(=O)NCCCC2CCCN(CCCCCNC(=O)C=Cc3ccc(Cl)c(Cl)c3)C2)cc1 (stereo not drawn) [TCMDC-139581] | 50.48 |
| COc1ccc(-c2onc(C(F)(F)F)c2-c2cc3ccccc3o2)c(O)c1 [TCMDC-124534] | 7.209 |
| Cl.Oc1cccc(Nc2nc(NCC3CCCO3)c3ccccc3n2)c1 (stereo not drawn) [TCMDC-123641] | -25.34 |
| CN(C)CC1CCCN1Cc1ccccc1-c1cnn(C)c(=O)c1Oc1cccc(C#N)c1 (stereo not drawn) [TCMDC-135097] | -59.69 |

| SMILES | % Inhibition [%] |
| --- | --- |
| O=C(Cc1cc(F)cc(F)c1)NC1CCN(c2ccnc3cc(Cl)ccc23)C1 (stereo not drawn) [TCMDC-133667] | 8.938 |
| CCNc1cc(C(=O)N[C@@H](Cc2ccccc2)[C@H](O)CNC2(Cc3cccc(Cl)c3)CCC2)cc(N2CCCCS2(=O)=O)c1 [TCMDC-135383] | 17.64 |
| CC(=O)Nc1ccc(OCCCCN(Cc2ccccc2C(F)(F)F)c2ccc(C#N)c(C(F)(F)F)c2)cc1 [TCMDC-132800] | 12.39 |
| CC(C)(C)N1CCC(N(Cc2ccc(-c3ccc(C(F)(F)F)cc3)cc2)C(=O)Cn2c(CCc3cccc(F)c3F)nc(=O)c3cccnc32)CC1 [TCMDC-136050] | 107.4 |
| CN(C)CCCN(C)c1cccc2c1nc(-c1cccnc1)n2CCNCc1ccccc1 [TCMDC-133440] | 88.37 |
| COc1cc(/C=N/Nc2nc(Nc3ccccc3)nc(Nc3ccccc3)n2)ccc1OCc1ccccc1[N+](=O)[O-] [TCMDC-125793] | 59.87 |
| CCOC(=O)c1cc2c(CCN3C(=O)c4ccccc4C3=O)cn(C)c2cc1-c1ccncc1 [TCMDC-138099] | 108.6 |
| Cc1cc(O)c(C(C)C)cc1C1(c2cc(C(C)C)c(O)cc2C)OC(=O)c2ccccc21 [TCMDC-123951] | -40.8 |
| CC(C)c1sc(N2CCN(C)CC2)nc1C(=O)NCCc1ccc(Cl)c(Cl)c1 [TCMDC-134295] | 11.7 |
| Clc1cc(Cl)cc(Nc2ccnc(Nc3cc(Cl)cc(Cl)c3)n2)c1 [TCMDC-134277] | -19.19 |
| CCc1ccc(CN2CCC(NC(=O)c3ccc(-c4ccc(N(C)C)cc4)s3)CC2)cc1 [TCMDC-134344] | -78.7 |
| CCCc1cc(NC2CCN(C)CC2)nc(Nc2ccc(C)cc2)n1 [TCMDC-134003] | 32.47 |
| Cc1cc(NC(=O)NCCN2CCC(NS(=O)(=O)c3cccc(Br)c3)C2)c2ccccc2n1 (stereo not drawn) [TCMDC-136138] | 15.89 |
| CCC1CN(CCCn2c3ccccc3c3ccccc32)C(CC)CN1 (stereo not drawn) [TCMDC-138116] | 25.71 |
| Cc1ccc(S(=O)(=O)N2CCN(C(=O)c3cc(-c4cccs4)[nH]n3)CC2)c(C)c1 [TCMDC-124700] | 26.64 |
| CC[C@H]1CN2CC[C@H]1C[C@@H]2[C@H](O)c1ccnc2ccc(O)cc12 [TCMDC-132025] | 31.63 |
| CCNc1cc(C(=O)N[C@@H](Cc2ccccc2)[C@H](O)CNC(C)(C)Cc2cccc(OC)c2)cc(N2CCCC2=O)c1 [TCMDC-134574] | 1.402 |
| Nc1c(Cl)cc(C(O)CNCCCCCOCCc2ccc3occc3c2)cc1Cl (stereo not drawn) [TCMDC-132085] | 27.47 |
| COc1ccc(C(=O)O)cc1OCc1ccccc1 [TCMDC-125534] | 4.056 |
| O=C(NC1CC1)c1cnc(N2CCN(Cc3c(F)cccc3Cl)CC2)c(Cl)c1 [TCMDC-134607] | 20.64 |
| CCCc1cc([C@@H](O)[C@@H]2C[C@@H]3CCN2C[C@@H]3CC)c2ccccc2n1 [TCMDC-131428] | -9.828 |
| CCc1cn2c3c(cc(C(=O)N[C@@H](Cc4cc(F)cc(F)c4)[C@H](O)CNC4CCOCC4)cc13)N(C)S(=O)(=O)CC2 [TCMDC-135797] | 26.1 |
| N#Cc1cccc(C(=O)Nc2cccc(-c3ccc(C(=O)Nc4cccnc4)cc3)c2)c1 [TCMDC-133695] | -12.11 |
